Test results taken from publication PMC4336329 (PLoS ONE, 2015).
About 14,000 (4.5%) of roughly 310,000 compounds showed an effect of 50% or more. The effect is printed as a negative number. What follows is part of a selection rich in strong results, with near analogues and random picks from the rest.

These compounds were tested against human ether-à-go-go-related gene (hERG) potassium channel (human, UniProt Q12809) (assay: primary screen, population patch clamp on CHO cells stably expressing hERG; higher = less effect of the substance).
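Further: peak tail current of the secondary pulse compared with the same well before compound.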

Sequence of human ether-à-go-go-related gene (hERG) potassium channel (Q12809 whole entry, looked up): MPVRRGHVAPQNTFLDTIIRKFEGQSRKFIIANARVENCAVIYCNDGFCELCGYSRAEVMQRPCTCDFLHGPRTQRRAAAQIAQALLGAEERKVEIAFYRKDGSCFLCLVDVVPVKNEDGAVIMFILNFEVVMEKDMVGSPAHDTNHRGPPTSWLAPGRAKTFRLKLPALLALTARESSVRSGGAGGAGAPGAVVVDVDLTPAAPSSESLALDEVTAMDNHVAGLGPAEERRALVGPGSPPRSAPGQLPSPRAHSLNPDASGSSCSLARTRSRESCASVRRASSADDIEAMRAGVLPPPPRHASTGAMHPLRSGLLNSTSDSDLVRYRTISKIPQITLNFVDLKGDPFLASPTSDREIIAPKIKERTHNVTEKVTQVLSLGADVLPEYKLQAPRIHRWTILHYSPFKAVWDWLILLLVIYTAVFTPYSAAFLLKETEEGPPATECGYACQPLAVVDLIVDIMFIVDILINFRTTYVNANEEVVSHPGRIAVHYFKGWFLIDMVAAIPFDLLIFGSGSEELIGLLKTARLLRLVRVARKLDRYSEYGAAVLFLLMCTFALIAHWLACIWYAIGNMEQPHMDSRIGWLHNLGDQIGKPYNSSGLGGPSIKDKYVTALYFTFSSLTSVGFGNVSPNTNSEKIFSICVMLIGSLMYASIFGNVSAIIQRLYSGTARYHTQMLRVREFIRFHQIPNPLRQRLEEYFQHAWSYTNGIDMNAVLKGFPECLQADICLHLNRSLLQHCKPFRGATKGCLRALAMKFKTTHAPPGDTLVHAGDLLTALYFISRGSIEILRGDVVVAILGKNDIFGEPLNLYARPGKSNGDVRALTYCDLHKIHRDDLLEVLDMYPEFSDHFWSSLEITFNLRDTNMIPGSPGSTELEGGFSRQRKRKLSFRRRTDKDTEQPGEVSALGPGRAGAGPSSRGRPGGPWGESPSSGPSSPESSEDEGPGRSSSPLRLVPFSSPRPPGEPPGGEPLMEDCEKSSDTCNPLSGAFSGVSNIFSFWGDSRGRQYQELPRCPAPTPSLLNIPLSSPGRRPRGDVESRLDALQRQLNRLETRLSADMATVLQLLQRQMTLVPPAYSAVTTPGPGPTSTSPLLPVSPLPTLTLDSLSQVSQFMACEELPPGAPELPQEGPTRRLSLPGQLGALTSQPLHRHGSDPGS

Row | SMILES | hERG current change (%, negative = inhibition) at 10uM [%]
1 | CC(C)Cn1c(N)c(C(=O)COC(=O)[C@H](C)NC(=O)c2ccccc2Cl)c(=O)n(C)c1=O | -53.1
2 | O=C(COC(=O)c1cccc(S(=O)(=O)N2CCOCC2)c1)Nc1ncc(Cl)cc1Cl | -13.4
3 | CCOC(=O)c1c(C)n(C)c2cc(Br)c(OC)cc12 | 15.6
4 | O=C(Cn1c(N2CCN(c3ccccc3)CC2)nc2ccccc21)c1ccccc1 | -16.1
5 | CCOC(=O)CSc1nc(N)nc(C)c1Cl | 13.4
6 | O=[N+]([O-])c1ccc(N2CCN(S(=O)(=O)c3cnc[nH]3)CC2)cc1 | -59.8
7 | CCOC(=O)c1c(CN2CCOCC2)n(C)c2cc(Br)c(O)c(CN(C)C)c12 | -27.4
8 | O=C(CNC(=O)c1cccs1)NCC(=O)OCc1ccccc1Cl | 2.85
9 | COc1ccc(CC2(CO)CCN(Cc3ccc(NC(C)=O)cc3)CC2)cc1 | -57.4
10 | O=C(CNC(=S)N(CCCN1CCOCC1)Cc1cccs1)N1CCOCC1 | -9.74
11 | CSc1ncccc1C(=O)OCC(=O)N(CC(C)C)C1CCS(=O)(=O)C1 (stereo not drawn) | -0.0479
12 | C/C(=N\Nc1ccccc1C(=O)O)c1ccncc1 | 0.449
13 | CCOc1ccc(S(=O)(=O)Nc2cccc(C(=O)NCCCn3ccnc3)c2)cc1 | 10.5
14 | CC(C)N(Cc1nccn1C)C(=O)c1cc(COc2ccc(F)cc2Cl)on1 | 0.188
15 | N/C(=N\OS(=O)(=O)c1ccc2ccccc2c1)c1cccnc1 | 5.24
16 | O=C(COC(=O)c1ccc2c(c1)OCO2)Nc1ccccc1F | 11.8
17 | CCCNC(=O)/C(C#N)=C1\N=C(NC(=O)c2ccco2)c2ccccc21 | -44.6
18 | COCCn1c(-c2ccc(OC)c(OC)c2)nc2ccccc21 | -21.6
19 | O=C(c1cccc(S(=O)(=O)N2CCN(c3ccccc3)CC2)c1)N1CCCCCCC1 | -33.4
20 | Cc1nonc1OC(C)CNCCNc1ccc([N+](=O)[O-])cc1.Cl (stereo not drawn) | -55.2
21 | COCCN(C/C=C/c1ccccc1)C/C=C/c1ccccc1 | -69.4
22 | Nc1nc2ccccc2n1/N=C/c1ccc([N+](=O)[O-])s1 | -1.38
23 | COc1ccc(CNC(=O)CCCn2ncn3c(cc4occc43)c2=O)cc1 | -22.4
24 | CCn1cc(CN2CCN(Cc3ccc(OC)c(C)c3C)C(CCO)C2)c(C)n1 (stereo not drawn) | -23.1

Row | SMILES | hERG current change (%, negative = inhibition) at 10uM [%]
25 | COc1ccc(CCNc2nc(C)cc(C)n2)cc1OC.Cl | 17.4
26 | Cc1ccc(S(=O)(=O)N(C)c2nc3ccccc3n3c(C(C)C)nnc23)cc1 | -28.1
27 | O=C(CN1CCN(c2cccc(Cl)c2)CC1)Nc1ccc([N+](=O)[O-])cc1C(=O)Nc1ccccc1F | 14.4
28 | CCN(CC)S(=O)(=O)c1cccc(C(=O)Nc2ccc(C#N)cc2)c1 | -77.3
29 | CCn1cc(C(=O)NCCCN2CCCC(C)C2)c(=O)c2cc(S(=O)(=O)N3CCOCC3)ccc21 (stereo not drawn) | 14.6
30 | Cc1nnc2ccc(N3CCN(C(=O)c4ccccc4)CC3)nn12 | -0.844
31 | CSCCC(NC(=O)c1ccc(Cl)cc1Cl)C(=O)NNC(=O)c1ccncc1 (stereo not drawn) | -6.73
32 | Cc1ccc(S(=O)(=O)N2CCCC2CNC(=O)c2ccccc2)cc1 (stereo not drawn) | -9.34
33 | O=S(=O)(Nc1c(F)cccc1F)c1ccc2c(c1)OCCO2 | 9.82
34 | O=C(Cn1c(=O)n(Cc2ccc3c(c2)OCO3)c(=O)c2ccccc21)N1CCCc2ccccc21 | 4.46
35 | CC1CCCCC1NC(=O)CN(C)S(=O)(=O)c1cccc2cccnc12 (stereo not drawn) | -0.115
36 | Cc1ccc(/C=N/NC(=O)CN2CCN(S(=O)(=O)c3ccc(Br)cc3)CC2)s1 | -58.9
37 | O=C(CSc1ccsc1[N+](=O)[O-])N1CCN(c2ccc(Cl)cc2)CC1 | 10
38 | Cc1ccc2nsnc2c1S(=O)(=O)N1CCN(CCc2ccccc2)CC1 | -42.6
39 | CCCN(CCC)C(=O)C1CCN(c2ccc(S(=O)(=O)N3CCOCC3)cc2[N+](=O)[O-])CC1 | -22.4
40 | O=C(CCc1nc(-c2ccccc2Cl)no1)NCCc1ccccc1 | 7.08
41 | O=C(Cc1cccs1)N1CCN(c2cccc(Cl)c2)CC1 | -12
42 | Cc1ccc(-c2c[n+](CC(=O)Nc3cc(=O)n(C)c(=O)n3C)c3n2CCC3)cc1.[Cl-] | -0.179
43 | CC(C)c1ccc(OCC(=O)N(Cc2ccco2)C2CCS(=O)(=O)C2)cc1 (stereo not drawn) | -79.4
44 | Cc1cc(F)ccc1N1CCC(N2CCN(CCC(C)C)C(CCO)C2)CC1 (stereo not drawn) | -63.5
45 | CCn1ccnc1CN(C)C(=O)c1ccc(OC2CCN(CCc3ccccc3)CC2)cc1 | -24.8
46 | O=C(Oc1ccc(Br)cc1)c1cccc(S(=O)(=O)N2CCOCC2)c1 | -35.6
47 | CCC(C(=O)Nc1ccc(C)cc1)c1ccccc1 (stereo not drawn) | 19.1
48 | CN1CCN(C(c2cccc(Cl)c2)c2ccccc2Cl)CC1.O=C(O)/C=C\C(=O)O (stereo not drawn) | -73.1

Row | SMILES | hERG current change (%, negative = inhibition) at 10uM [%]
49 | Cc1cc(Cl)ccc1OCCCC(=O)NC1CCN(C)CC1 | -51.2
50 | Cc1sc2nc(CN3CCCC3)nc(N3CCN(C(=O)c4ccco4)CC3)c2c1C | -68.6
51 | CC1CC1C(=O)OCC(=O)Nc1ccc2[nH]c(=O)[nH]c2c1 (stereo not drawn) | 2.94
52 | CCOC(=O)C1(CCCc2ccccc2)CCN(C(=O)c2cnn(CC)c2)CC1 | -64.2
53 | O=C(N/N=C/c1ccc[nH]1)c1ccccc1[N+](=O)[O-] | 19.9
54 | COc1ccc(C(=O)CC(=O)C(=O)Nc2cc(OC)c(OC)c(OC)c2)cc1 | 8.58
55 | COc1cc(OC)cc(-c2cc3nc(C)c(CCC(=O)NC(C)CCc4ccco4)c(C)n3n2)c1 (stereo not drawn) | -58.4
56 | Fc1ccccc1NC(=S)NN(Cc1ccccc1)c1ccccc1 | -13.9
57 | CCc1nc(N2CCNCC2)c(C#N)c2c1CSC(C)(C)C2 | 2.02
58 | O=C(Nc1nccs1)c1nc(-c2ccccc2)n(-c2ccccc2)n1 | 6.62
59 | CCOC(=O)C1(Cc2cccc(F)c2)CCN(CC(O)CO)CC1 (stereo not drawn) | 14.5
60 | COc1ccc(N2CCN(C(=O)CCc3ccccc3)CC2)cc1 | -9.27
61 | COc1cc(/C=N/NC(=O)CCc2n[nH]c(=O)[nH]c2=O)ccc1O | -0.627
62 | COc1ccc(CNc2nc3nc(-c4ccccc4)cc(=O)n3[nH]2)cc1OC | -13.1
63 | CCN(CC)S(=O)(=O)c1cccc(NC(=O)c2ccc(Br)cc2)c1 | 4.07
64 | COc1ccc(OC(C)C(=O)NCC2CCCO2)cc1 (stereo not drawn) | 18.5
65 | CN(C(=O)c1ccnn1C)C1CCCN(Cc2ccccc2F)C1 (stereo not drawn) | 15.2
66 | O=C(NC1=NCCS1)c1cc2ccccc2o1 | -23.8
67 | COCCn1c(=N)c(C(=O)NCc2ccco2)cc2c(=O)n3cc(C)ccc3nc21 | -82.1
68 | COc1ccc(N(CC(=O)Nc2ccccc2C(=O)N2CCCC2)S(=O)(=O)c2ccccc2)cc1 | -51.8
69 | CC1(C)CC(=O)C(Sc2ccccc2[N+](=O)[O-])=C(O)C1 | 4.99
70 | Cc1nn2c(C(F)(F)F)cc(-c3ccc(Cl)cc3)nc2c1C(=O)N1CCOCC1 | -13.6
71 | COc1cccc(N2CCN(C3CCCC(C)C3)CC2)c1 (stereo not drawn) | -23.8
72 | O=C(c1cc(S(=O)(=O)N2CCOCC2)ccc1F)N(CCc1ccccc1)Cc1ccccc1 | -4.37

Row | SMILES | hERG current change (%, negative = inhibition) at 10uM [%]
73 | Cc1cccc(COc2ncnc3nc[nH]c23)c1 | -6.73
74 | Cc1cc(C)nc(N2CCC(C(=O)NCc3ccccc3F)CC2)n1 | 27
75 | Cc1nc(N)nc(SCc2ccc([N+](=O)[O-])cc2)c1N | -74.6
76 | O=c1[nH]c(CN2CCOCC2)nc2cc(Cl)ccc12 | -10.4
77 | CCN(CC(=O)NCc1cccs1)C(=O)CCc1c[nH]c2ccccc12 | -17.6
78 | CC(C)N(CCCNC(=O)c1nn(C)c2c1CS(=O)(=O)c1ccccc1-2)Cc1ccccc1 | -34.5
79 | CC(=O)c1sc(NC(=O)c2ccc(COc3ccccc3Cl)o2)nc1C | 33.5
80 | CCn1c(SCC(=O)NC2CC2)nnc1-c1cccc(OC)c1 | -66.6
81 | NC(=O)C1=C[C@@H](c2coc3ccccc3c2=O)C[C@@H](OCc2ccc(CO)cc2)O1 | -31
82 | CCCCCC(=O)Nc1ccc(N2CCN(CC)CC2)c(Cl)c1 | -71.5
83 | CCOC(=O)C1CCN(C(=O)c2ccc(N3CCOCC3)c([N+](=O)[O-])c2)CC1 | -41.8
84 | COCCn1c(SCC(=O)Nc2nnc(C)s2)nnc1-c1ccncc1 | -0.996
85 | Cn1c(C(=O)NC2CCCCC2)cc2sccc21 | -7.87
86 | Cc1ccc(S(=O)(=O)Nc2ccc3c(c2)nc(CCN2CCOCC2)n3C)cc1 | -17.2
87 | CCCC(=O)Nc1nc2nc(C)cc(=O)n2[nH]1 | 1.2
88 | Cc1cc(-n2c(SCC(=O)NCCC3=CCCCC3)nc3n[nH]c(C)c3c2=N)ccc1Cl | 4.5
89 | COC(=O)c1sc2ncn(-n3c(C)ccc3C)c(=O)c2c1C | 19.7
90 | COc1cc(CN2CCC(Oc3cc(C(=O)NC4CC4)ccc3OC)CC2)cc(OC)c1 | -72.8
91 | CCc1cccc(NS(=O)(=O)c2c(C)[nH]c(=O)[nH]c2=O)c1 | 20.8
92 | C/C(=N\NC(N)=O)c1ccc(-n2ccnc2)cc1 | 10.9
93 | COc1ccc(C2CC(c3ccc(Cl)cc3)=NN2C(C)=O)cc1 (stereo not drawn) | -23.5
